Screens (PubChem)
PP1 inh: blocks human PP1-alpha phosphatase, a PP5 counter-screen; AID 2235; purified PP1alpha, OMFP fluorescence; 320,000 compounds, 0.9% hits; inhibition, % at 6.7 µM;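 active = inhibition above the mean inhibition of all tested compounds plus 3 SD, computed separately for each screening campaign, cut at about 15% in these data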
PAFAH1B2 inh: blocks human PAF acetylhydrolase 1b catalytic subunit 2; recombinant PAFAH1B2, FP-rhodamine activity probe, fluorescence polarization; 340,000 compounds, 1.2% hits; inhibition, % at 3.39 µM; P68402; AID 492953;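 active = inhibition above the mean of all tested compounds plus 3 SD, cut at about 24% in these data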;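 note: 0% = enzyme with DMSO and 100% = wells lacking PAFAH1B2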
PAFAH1B3 inh: PAFAH1B3 (human) inhibition. Q15102. recombinant PAFAH1B3, FP-rhodamine probe, fluorescence polarization. inhibition, % at 3.39 µM. 340,000 compounds, 0.28% hits. AID 492972;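 active = inhibition above the screen-wide average of all tested compounds plus 3 SD, cut at about 25% in these data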;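 note: 0% = enzyme with DMSO only and 100% = wells lacking PAFAH1B3 protein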
Target sequence (Q15102 whole entry, looked up): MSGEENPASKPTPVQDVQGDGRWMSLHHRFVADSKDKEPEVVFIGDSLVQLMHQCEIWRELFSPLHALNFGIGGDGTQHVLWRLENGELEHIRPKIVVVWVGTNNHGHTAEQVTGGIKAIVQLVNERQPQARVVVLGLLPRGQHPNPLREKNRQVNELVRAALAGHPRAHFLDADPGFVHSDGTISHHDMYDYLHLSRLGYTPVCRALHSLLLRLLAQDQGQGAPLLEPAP
PP5 primary: inhibitors of human protein phosphatase 5 (PP5) | P53041 | inhibition, % at 6.7 µM | purified PP5c, OMFP substrate fluorescence | AID 1987 | 320,000 compounds, 0.18% hits;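 active = inhibition above the campaign's mean inhibition across all tested compounds plus 3 SD, cut at about 9.5% in these data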;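 note: 0% = DMSO only and 100% = 100 µM cantharidin control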
pPAFAH FP inh: pPAFAH (human) enzyme inhibition | recombinant pPAFAH, FP-rhodamine probe fluorescence polarization | inhibition, % at 3.39 µM | 330,000 compounds, 1.5% hits | AID 463082;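 active = inhibition above the mean inhibition across the screen plus 3 SD, cut at about 25% in these data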;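 note: inhibitors block binding of the rhodamine activity-based probe so polarization drops; 0% = enzyme with DMSO and 100% = wells lacking pPAFAH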
Target sequence (Q13093 whole entry, looked up): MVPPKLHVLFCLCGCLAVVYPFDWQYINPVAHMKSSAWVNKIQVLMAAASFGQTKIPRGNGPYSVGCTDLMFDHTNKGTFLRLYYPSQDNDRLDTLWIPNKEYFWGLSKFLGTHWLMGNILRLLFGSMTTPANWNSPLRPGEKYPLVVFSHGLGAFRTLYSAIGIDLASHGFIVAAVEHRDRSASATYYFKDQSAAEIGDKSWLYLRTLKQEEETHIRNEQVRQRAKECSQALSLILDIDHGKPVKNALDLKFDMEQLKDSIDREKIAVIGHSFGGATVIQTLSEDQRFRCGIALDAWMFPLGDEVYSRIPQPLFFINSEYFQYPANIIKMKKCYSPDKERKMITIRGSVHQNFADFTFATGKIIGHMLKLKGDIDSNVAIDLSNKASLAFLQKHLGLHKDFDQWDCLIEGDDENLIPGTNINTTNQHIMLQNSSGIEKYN
PAFAH2 FP inh: PAFAH2 (human) inhibition | recombinant PAFAH2, FP-rhodamine activity probe, fluorescence polarization | inhibition, % at 3.39 µM | 340,000 compounds, 0.99% hits | AID 492956;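 active = inhibition above the mean over all tested compounds plus 3 SD, cut at about 30% in these data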;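 note: inhibitors block probe labeling of enzyme so polarization drops; 0% = enzyme with DMSO and 100% = wells lacking PAFAH2 protein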
Starred values were filed as active, the others as inactive; ! = not active in a repeat. A selection: hits, their analogues and other compounds. The true share with any hit is near 3.4%.

How did Cc1ccc2nc(SCC(=O)NCc3cccs3)[nH]c2c1 do in these assays?
PP1 inh: -5; PAFAH1B2 inh: 15; PAFAH1B3 inh: 9; PP5 primary: -3; pPAFAH FP inh: 8; PAFAH2 FP inh: 0

Results for COc1oc(C(=O)NC2CCCCC2)c(-c2ccc(Cl)cc2)c1S(=O)(=O)c1ccccc1 ?
PAFAH1B2 inh: 32*; PAFAH1B3 inh: -1; PAFAH2 FP inh: 5

What do the screens show for `COc1ccccc1C(=O)NC(=O)COC(=O)c1ccc(Cl)cc1[N+](=O)[O-]`?
PP1 inh: -4; PAFAH1B2 inh: -1; PAFAH1B3 inh: 1; PP5 primary: 2; pPAFAH FP inh: -4; PAFAH2 FP inh: 0

Results for O=C(c1ccc(Oc2cc(Cl)cc(Cl)c2)o1)N1CCCCC1 ?
PP1 inh: -2; PAFAH1B2 inh: 4; PAFAH1B3 inh: 4; PP5 primary: 0; pPAFAH FP inh: 32*; PAFAH2 FP inh: 12

How did COC(=O)CCCC1=CC2=CC(=O)C(C)(OC(=O)c3cccs3)C(=O)C2=CN1Cc1ccco1 (stereo not drawn) do in these assays?
PP1 inh: 7; PAFAH1B2 inh: 2; PAFAH1B3 inh: 7; PP5 primary: 5; pPAFAH FP inh: 1; PAFAH2 FP inh: 9

How did CC(=O)c1c(NCc2ccccc2)nc(=O)n(-c2ccccc2)c1C do in these assays?
PP1 inh: -2; PAFAH1B2 inh: 3; PAFAH1B3 inh: 7; PP5 primary: 0; pPAFAH FP inh: -3; PAFAH2 FP inh: 8

Results for CC1C(=O)NN=C1C(=O)N/N=C\C(Br)=C\c1ccccc1 (stereo not drawn) ?
PAFAH1B2 inh: 3; PAFAH1B3 inh: 8; PAFAH2 FP inh: -1

What do the screens show for `CC1CCC(C(C)C)C(OC(=O)CSc2nnc(N)s2)C1` (stereo not drawn)?
PP1 inh: 3; PAFAH1B2 inh: 27*; PAFAH1B3 inh: 2; PP5 primary: 2; pPAFAH FP inh: -2; PAFAH2 FP inh: 7

How did Cn1c(SCC(=O)N(Cc2ccccc2)C(C)(C)C)nc2ccccc21 do in these assays?
PP1 inh: 0; PAFAH1B2 inh: 4; PAFAH1B3 inh: -9; PP5 primary: -1; pPAFAH FP inh: -4; PAFAH2 FP inh: 8

What do the screens show for `O=C(O)c1cccnc1SC1CC(=O)N(c2ccc(OC(F)F)cc2)C1=O` (stereo not drawn)?
PP1 inh: 16*; PAFAH1B2 inh: 0; PAFAH1B3 inh: 9; PP5 primary: 4; pPAFAH FP inh: -1; PAFAH2 FP inh: 0

Results for CC1=C(C(=O)OCc2ccccc2)C(c2ccc([N+](=O)[O-])cc2)NC(=O)N1CCCCCC(=O)O (stereo not drawn) ?
PP1 inh: -1; PAFAH1B2 inh: -6; PAFAH1B3 inh: 2; PP5 primary: 0; pPAFAH FP inh: 3; PAFAH2 FP inh: 3

Results for COc1ccc(-c2nnc(SCC(=O)NC(C)C)n2CC2CCCO2)cc1OC (stereo not drawn) ?
PP1 inh: -3; PAFAH1B2 inh: -2; PAFAH1B3 inh: 6; PP5 primary: 2; pPAFAH FP inh: 5; PAFAH2 FP inh: 6

What do the screens show for `Cc1c(NC(=O)COC(=O)C23CC4CC(CC(Br)(C4)C2)C3)c(=O)n(-c2ccccc2)n1C`?
PP1 inh: 0; PAFAH1B2 inh: 26*; PAFAH1B3 inh: 11; PP5 primary: 4; pPAFAH FP inh: 2; PAFAH2 FP inh: 5

How did COc1cc(/C=N/NC(=O)[C@H](Cc2c[nH]c3ccccc23)NC(=O)OCC(C)C)cc([N+](=O)[O-])c1O do in these assays?
PP1 inh: -5; PAFAH1B2 inh: 24*; PAFAH1B3 inh: 6; PP5 primary: -1; pPAFAH FP inh: 30*; PAFAH2 FP inh: 12

What do the screens show for `CN1CCc2cccc3c2[C@H]1Cc1ccc(O)c(O)c1-3`?
PP1 inh: 1; PAFAH1B2 inh: 0; PAFAH1B3 inh: 7; PP5 primary: 1; pPAFAH FP inh: 25*!; PAFAH2 FP inh: 8

What do the screens show for `Cc1ccc(SCc2[nH]nc3c2C(c2ccco2)C(C#N)=C(N)O3)cc1` (stereo not drawn)?
PP1 inh: 0; PAFAH1B2 inh: 34*; PAFAH1B3 inh: 14; PP5 primary: 1; pPAFAH FP inh: 7; PAFAH2 FP inh: 7

What do the screens show for `O=C(Nc1ccc(Cl)cc1)Nc1ccc(N2CCCC2)c(S(=O)(=O)Nc2ccccc2Cl)c1`?
PP1 inh: 17*; PAFAH1B2 inh: 8; PAFAH1B3 inh: -16; PP5 primary: 3; pPAFAH FP inh: 19; PAFAH2 FP inh: -23

What do the screens show for `COc1cc(OC)cc(-n2nnnc2SCC(=O)NC2CCCC2)c1`?
PP1 inh: -1; PAFAH1B2 inh: 8; PAFAH1B3 inh: 1; PP5 primary: 0; pPAFAH FP inh: 4; PAFAH2 FP inh: 5

How did O=C1c2ccccc2-c2onc3ccc(NCCCn4ccnc4)c1c23 do in these assays?
PP1 inh: -18; PP5 primary: -14; pPAFAH FP inh: 105*

Results for c1ccc2c(c1)CCN(c1nc(CN3CCOCC3)nc3sc4c(c13)CCCC4)C2 ?
PP1 inh: 9; PAFAH1B2 inh: 3; PAFAH1B3 inh: 4; PP5 primary: 4; pPAFAH FP inh: 32*; PAFAH2 FP inh: 4

How did Cc1ccc(/C=N/Nc2ccc(C(=O)O)cc2)s1 do in these assays?
PP1 inh: -5; PAFAH1B2 inh: 2; PAFAH1B3 inh: -1; PP5 primary: 1; pPAFAH FP inh: 26*; PAFAH2 FP inh: 19

What do the screens show for `COc1ccccc1NC(=O)c1cc2c(CO)cnc(C)c2oc1=Nc1ccc(OC)c(OC)c1`?
PP1 inh: 0; PAFAH1B2 inh: 0; PAFAH1B3 inh: 12; PP5 primary: 2; pPAFAH FP inh: 25*; PAFAH2 FP inh: -4

What do the screens show for `Cc1csc(SCC(=O)NCCc2ccc(Cl)cc2)n1`?
PP1 inh: -4; PAFAH1B2 inh: 32*; PAFAH1B3 inh: 9; PP5 primary: 0; pPAFAH FP inh: 7; PAFAH2 FP inh: 4

What do the screens show for `COc1ccccc1C(c1nnnn1CS(=O)(=O)c1ccc(C)cc1)N1CCSCC1` (stereo not drawn)?
PP1 inh: -2; PAFAH1B2 inh: 0; PAFAH1B3 inh: 6; PP5 primary: 4; pPAFAH FP inh: -2; PAFAH2 FP inh: -5

What do the screens show for `CC(=O)c1ccc(-c2ccc([C@H]3[C@@H]4C=CCC[C@@]4(C)C(=O)N3Cc3ccccc3)c(F)c2)cc1`?
PP1 inh: 5; PAFAH1B2 inh: 4; PAFAH1B3 inh: -4; PP5 primary: 3; pPAFAH FP inh: 7; PAFAH2 FP inh: -4

What do the screens show for `O=C(CSc1nnc(Cc2cccs2)n1-c1ccc(Cl)cc1)NCc1ccc2c(c1)OCO2`?
PP1 inh: -1; PAFAH1B2 inh: -2; PAFAH1B3 inh: 0; PP5 primary: -3; pPAFAH FP inh: 25*; PAFAH2 FP inh: 3

What do the screens show for `O=C(O)c1ccccc1-c1ccccc1C(=O)NCc1cccc(C(F)(F)F)c1`?
PP1 inh: 0; PAFAH1B2 inh: 29*; PAFAH1B3 inh: -3; PP5 primary: -1; pPAFAH FP inh: -3; PAFAH2 FP inh: -4

What do the screens show for `COc1cc(NS(=O)(=O)c2ccc(NC(=S)NC(=O)C3CCCC3)cc2)nc(OC)n1`?
PP1 inh: 0; PAFAH1B2 inh: -4; PAFAH1B3 inh: -2; PP5 primary: 0; pPAFAH FP inh: 7; PAFAH2 FP inh: 18

Results for CC(=O)Nc1ccc(NC(=O)CN(C)S(=O)(=O)c2ccc3ccccc3c2)cc1 ?
PP1 inh: -1; PAFAH1B2 inh: -3; PAFAH1B3 inh: -6; PP5 primary: -1; pPAFAH FP inh: 4; PAFAH2 FP inh: -1

Results for Cc1cccc2c(N=NC(=O)c3ccc(NS(=O)(=O)c4cccs4)cc3)c(O)[nH]c12 ?
PP1 inh: 16*; PAFAH1B2 inh: 39*; PAFAH1B3 inh: 24; PP5 primary: 2; pPAFAH FP inh: 28*; PAFAH2 FP inh: 21
